# Test results taken from PubChem BioAssay (NCI).
# This is part of a sample that, as a whole, favours compounds with a hit. Of some 83,000 tested, about 20% had one in any assay.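 A percent growth of 40 corresponds to 60% growth inhibition; 0 means no net growth; -100 means all cells died. Active threshold: below 10.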 A number with no mark means an inactive call. Calls of active or inactive are those of the source.
# Test system: BT-549 breast
# Experiment: NCI-60 one-dose screen, 48 h (100 = growth as untreated, 0 = no growth, -100 = all killed)
# Conditions: 10 µM unless noted
# Description: Growth inhibition of the BT-549 human tumor cell line is measured as a screen for anti-cancer activity. Cells are grown in 96 well plates and exposed to the test compound for 48 hours. Compounds are tested at a single concentration, which is 10^-5 M for most compounds. The reported endpoint is percent growth (GI% or GIPRCNT), where numbers from 0 - 100% represent growth inhibition, and numbers from -100% - 0 represent cell death. For example, a value of 40 represents 60% growth inhibition. A value of 0 means no net growth occurred over the course of the experiment. A value of -40 indicates 40% of cells at the beginning of the experiment died by the end of the experiment. A value of -100 means all cells are dead at the end of the experiment.
# NCI-60 Human Tumor Cell Lines Screen was performed using the standard one-dose NCI protocol, which is described in more detail at https://dtp.cancer.gov/discovery_development/nci-60/default.htm.
# Compounds with GIPRCNT values below 10 were considered active. Activity score was based on GIPRCNT using the following formula: […]
# Score is 0 for GIPRCNT values of 100 or above, 50 for GIPRCNT values of 0, and 100 for GIPRCNT values of -100.
row,Structure (SMILES),growth
1,COc1ccc(-n2c(N)c(-c3nc4ccccc4[nH]3)cc(C#N)c2=O)cc1,75.1%
2,N#C/C(=C\c1ccc(F)cc1)n1nc2cccc(F)c2n1,60.8%
3,CNc1nc2c(s1)C(c1cc(F)ccc1F)CC(=O)N2 (stereo not given),80.5%
4,CN(C)CC#Cc1ccc2ncc(C#N)c(Nc3ccc(F)c(Cl)c3)c2c1,51.1%
5,Cc1ccc(-c2nc(N3CCN(CC(=O)Nc4ccc(Cl)c(C(F)(F)F)c4)CC3)c3ccccc3n2)cc1,94.2%
6,Cc1cc2nc3ccc(N=Nc4ccc(N(C)C)cc4)cc3n(-c3ccccc3)c-2cc1=N,-82.2% (active)
7,O=C(Nc1ccc(-c2nc(-c3cccc(OCCN4CCOCC4)c3)c(-c3ccnc(Br)c3)[nH]2)cc1)c1ccccc1,45%
8,COc1ccc([C@H]2c3cc(OC)c(OC)cc3C=C(C=O)C2CO)cc1OC (stereo not given in full),58.6%
9,NCCCNc1nc2ccccc2c2c(=O)c3cccc(F)c3sc12,91.2%
10,CCC(=O)Nc1ccc(-c2nc(-c3cccc(OC)c3)c(-c3ccnc(Br)c3)[nH]2)cc1,77.4%
11,CC/C=C\C[C@@H]1C/C=C2/C(=O)C=C[C@H]2C/C=C\CCCC(=O)O1,-55.7% (active)
12,O=C(Oc1cccc2ccccc12)Oc1cccc2ccccc12,98.9%
13,Cc1ccc2sc3c(NCCCN)nc4ccccc4c3c(=O)c2c1,96.8%
14,O=C(Nc1ccc(I)cc1F)c1cc(I)ccc1O,-9.42% (active)
15,CCCCC[C@H](O)C/C=C1/C(=O)C=C[C@@H]1C/C=C\CCCC(=O)O,54.5%
16,COc1cc(C(=O)/C=C/c2ccc(OCCCCCC[P+](c3ccccc3)(c3ccccc3)c3ccccc3)cc2)cc(OC)c1OC,-47.6% (active)
17,CC(=O)Oc1ccccc1C(=O)N=C1[Se]CCCN1C(=O)c1ccccc1OC(C)=O,-97.2% (active)
18,CCOC(=O)c1c(C)nc2c(c1N)CC(=O)N2Cc1ccc(F)cc1,72.5%
19,CCOC(=O)c1cn2ncnc(Oc3ccc(NC(=O)NCCN4CCOCC4)c(Cl)c3)c2c1C,96.5%
20,CCOC(=O)C1=C(N)Oc2c(sc3c(C)cccc23)C1c1ccc(OC)cc1 (stereo not given),49.6%

row,Structure (SMILES),growth
1,CCCCCCNC(=O)Oc1ccc(/C(=C(\C)c2ccc(Cl)cc2)c2ccc(OCCN(CC)CC)cc2)cc1,82.7%
2,Cc1nc2nc(SCC(=O)O)[nH]c2c(=O)[nH]1,97.2%
3,Oc1ccc(-c2nc3ccc4[nH]ncc4c3c3c2CCCC3)c2cccnc12,-12.9% (active)
4,COC(=O)Nc1ccc(-c2nc(-c3cccc(OC)c3)c(-c3ccnc(Br)c3)[nH]2)cc1,72.7%
5,COc1cc(C(=O)/C=C/c2sc(Cl)nc2Cl)cc(OC)c1OC,86.2%
6,COc1ccc(C2C(N)=NNC2c2cccc(O)c2)cc1 (stereo not given),87.5%
7,O=c1n(Cc2ccc3ccccc3c2)ccn1Cc1ccc2ccccc2c1,92.4%
8,CC(=O)CC[C@H]1C(=O)N[C@@H](C(C)C)C(=O)N[C@@H](Cc2cc(O)cc(F)c2)C(=O)N2CCC[C@H](N2)C(=O)O[C@H](/C(C)=C/C=C/C(=O)OC(C)(C)C)C/C=C/C=C/[C@H](O)[C@H](C)[C@H]1O,39.6%
9,c1ccc(Cc2nn3cc(-c4ccccc4)nc3s2)cc1,102%
10,C=C1CC[C@H](C(C)C)[C@@H]2[C@H]1[C@H]1CC(=C)[C@@H](O)CC[C@@](C)(O)[C@@H]2O1,99.2%
11,CN1CCN(c2ccc(-c3cnc4c(-c5csc6ccccc56)cnn4c3)cc2)CC1,-39.3% (active)
12,O=c1c2cccc(Cl)c2sc2c(NCCCNCCO)nc3ccccc3c12,80.1%
13,COc1cc2oc(-c3ccc(O)cc3)cc(=O)c2c(O)c1-c1c(OC)cc(O)c2c(=O)cc(-c3ccc(O)cc3)oc12,46.7%
14,O=C(Cc1ccc(F)c(Cl)c1)Nc1cc(C2(C(F)(F)F)CC2)nn1Cc1ccccc1,77.7%
15,Cc1ccc(/C=N\NC(=O)c2[nH]c3ccc(F)cc3c2-c2ccccc2)cc1,36.8%
16,NCCNc1nc2ccccc2c2c(=O)c3cc(F)ccc3sc12,92.5%
17,COc1cc(C(=O)N2N=C(c3ccc(S(C)(=O)=O)cc3)CC2c2ccco2)cc(OC)c1OC (stereo not given),48.5%
18,CCc1ccc(Oc2c(-c3ccc(OCc4ccc(Cl)cc4)cc3O)nn(C)c2C(F)(F)F)cc1,-12% (active)
19,COc1cc(Nc2cn[nH]c2-c2ccc(Cl)cc2)cc(OC)c1OC,46.5%
20,COc1ccc2c(c1OC)C(=O)O[C@H]2[C@H]1c2c(cc3c(c2OC)OCO3)CCN1C,98.3%
